# Test results reported in the supplement of paper PMC6522484.
# ± gives the standard deviation of the averaged measurements.
# Columns and labels:
# DLD1 [1] = assay: cell viability (CellTiter-Glo) relative to plate median (fraction of plate median); higher = more viable cells; settings: 5 µM; treatment time 24 h; reporter: 7TFP
# Method in brief: (§1)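 Normalisation used webcellHTS2 in additive mode without log transformation, scaling each well's luminescence to the plate median. The luminescence was firefly luciferase or CellTiterGlo, read on a Tecan F500 from parallel plates of colorectal cancer cells stably transduced with lentiviral TCF/Wnt firefly luciferase reporters. Those cells had been given library compounds at a final 5 µM for 24 h, and two independent replicates were averaged.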
# HCT116 = assay: as above; settings: 5 µM; treatment time 24 h; reporter: TCF4/Wnt
# Method in brief: as §1
# SW480 [2] = assay: as above; settings: 5 µM; treatment time 24 h; reporter: 7TFP
# Method in brief: as §1
# DLD1 [3] = assay: TCF/Wnt firefly luciferase reporter signal relative to plate median (fraction of plate median); higher = higher Wnt reporter signal; settings: 5 µM; treatment time 24 h; reporter: 7TFP
# Method in brief: as §1
# SW480 [4] = assay: as above; settings: 5 µM; treatment time 24 h; reporter: 7TFP
# Method in brief: as §1
structure (smiles),measurement,setting,value
CC(=O)O[C@H]1C(=O)[C@@]2(C)[C@H]([C@H](OC(=O)c3ccccc3)[C@]3(O)C[C@H](O)C(C)=C1C3(C)C)[C@]1(OC(C)=O)CO[C@@H]1C[C@@H]2O,cell viability,DLD1 [1],0.951 ± 0.013
same,cell viability,HCT116,1.04 ± 0.021
same,cell viability,SW480 [2],0.9845 ± 0.0078
same,TCF/Wnt firefly luciferase reporter signal,DLD1 [3],0.95 ± 0.028
same,TCF/Wnt firefly luciferase reporter signal,SW480 [4],0.887 ± 0.076
COc1cc([C@@H]2c3cc4c(cc3[C@H](OC(C)=O)[C@H]3COC(=O)[C@@H]23)OCO4)cc(OC)c1OC,cell viability,DLD1 [1],0.903 ± 0.098
same,cell viability,HCT116,0.904 ± 0.027
same,cell viability,SW480 [2],1.02 ± 0.028
same,TCF/Wnt firefly luciferase reporter signal,DLD1 [3],0.693 ± 0.014
same,TCF/Wnt firefly luciferase reporter signal,SW480 [4],0.867 ± 0.092
C[C@]12CCC(=O)C(O)=C1CC[C@@H]1[C@@H]2CC[C@]2(C)C(=O)CC[C@@H]12,cell viability,DLD1 [1],0.956 ± 0.011
same,cell viability,HCT116,0.996 ± 0.076
same,cell viability,SW480 [2],0.9485 ± 0.0021
same,TCF/Wnt firefly luciferase reporter signal,DLD1 [3],1.01 ± 0.023
same,TCF/Wnt firefly luciferase reporter signal,SW480 [4],1.01 ± 0.073
CC1CC(Cl)CCC1C(=O)OC(C)(C)C (stereo not given),cell viability,DLD1 [1],0.973 ± 0.052
same,cell viability,HCT116,1.045 ± 0.0071
same,cell viability,SW480 [2],0.956 ± 0.025
same,TCF/Wnt firefly luciferase reporter signal,DLD1 [3],0.976 ± 0.034
same,TCF/Wnt firefly luciferase reporter signal,SW480 [4],0.989 ± 0.03
N#C/C(=C\c1cccc(O)c1)C(=O)O [alpha-CYANO-3-HYDROXYCINNAMIC ACID],cell viability,DLD1 [1],1.05 ± 0.028
same,cell viability,HCT116,1.01 ± 0.033
same,cell viability,SW480 [2],1.04 ± 0.028
same,TCF/Wnt firefly luciferase reporter signal,DLD1 [3],1.15 ± 0.18
same,TCF/Wnt firefly luciferase reporter signal,SW480 [4],1.02 ± 0.014
COC(=O)[C@H]1O[C@@H]2C[C@H]3O[C@@H](n4cnc5c(N)ncnc54)[C@H](OC)[C@H]3O[C@@]2(O)[C@@H](O)[C@@H]1O [Herbicidin B],cell viability,DLD1 [1],0.988 ± 0.032
same,cell viability,HCT116,1.04 ± 0.081
same,cell viability,SW480 [2],1.05 ± 0.021
same,TCF/Wnt firefly luciferase reporter signal,DLD1 [3],0.857 ± 0.061
same,TCF/Wnt firefly luciferase reporter signal,SW480 [4],0.945 ± 0.051
COc1cc2c(cc1O)CCN[C@@H]2C,cell viability,DLD1 [1],0.997 ± 0.0014
same,cell viability,HCT116,1.06 ± 0.099
same,cell viability,SW480 [2],1.015 ± 0.0071
same,TCF/Wnt firefly luciferase reporter signal,DLD1 [3],0.89 ± 0.16
same,TCF/Wnt firefly luciferase reporter signal,SW480 [4],0.966 ± 0.049
Cl[C@H]1[C@H](Cl)[C@@H](Cl)[C@@H](Cl)[C@H](Cl)[C@H]1Cl,cell viability,DLD1 [1],1.05 ± 0.014
same,cell viability,HCT116,1.035 ± 0.0071
same,cell viability,SW480 [2],1.04 ± 0.042
same,TCF/Wnt firefly luciferase reporter signal,DLD1 [3],1.05 ± 0.05
same,TCF/Wnt firefly luciferase reporter signal,SW480 [4],1.15 ± 0.05
Cc1cc(O)ccc1Cl,cell viability,DLD1 [1],1.04 ± 0.035
same,cell viability,HCT116,0.994 ± 0.023
same,cell viability,SW480 [2],1.02 ± 0.028
same,TCF/Wnt firefly luciferase reporter signal,DLD1 [3],0.941 ± 0.015
same,TCF/Wnt firefly luciferase reporter signal,SW480 [4],0.834 ± 0.069
CCC(N)C(O)c1ccc(O)c(O)c1 (stereo not given),cell viability,DLD1 [1],1.02 ± 0.055
same,cell viability,HCT116,1.1 ± 0.05
same,cell viability,SW480 [2],1.07 ± 0.057
same,TCF/Wnt firefly luciferase reporter signal,DLD1 [3],1.03 ± 0.22
same,TCF/Wnt firefly luciferase reporter signal,SW480 [4],1.08 ± 0.071
CC(C)(C#N)O[C@@H]1O[C@H](CO)[C@@H](O)[C@H](O)[C@H]1O,cell viability,DLD1 [1],0.945 ± 0.078
same,cell viability,HCT116,1.06 ± 0.014
same,cell viability,SW480 [2],0.992 ± 0.0014
same,TCF/Wnt firefly luciferase reporter signal,DLD1 [3],0.953 ± 0.036
same,TCF/Wnt firefly luciferase reporter signal,SW480 [4],0.933 ± 0.036
CCC12C=CCN3CC[C@@]4(c5ccc(OC)cc5N(C)[C@H]4[C@@](O)(C(=O)OC)[C@@H]1OC(C)=O)[C@@H]32 (stereo not given in full),cell viability,DLD1 [1],0.975 ± 0.035
same,cell viability,HCT116,0.953 ± 0.025
same,cell viability,SW480 [2],0.9915 ± 0.0021
same,TCF/Wnt firefly luciferase reporter signal,DLD1 [3],0.857 ± 0.042
same,TCF/Wnt firefly luciferase reporter signal,SW480 [4],0.821 ± 0.021
O=C([O-])c1ccccc1-c1c2cc(Br)c(=O)cc-2oc2[c]([Hg+])c([O-])c(Br)cc12.[Na+].[Na+].[OH-],cell viability,DLD1 [1],0.955 ± 0.0071
same,cell viability,HCT116,0.961 ± 0.13
same,cell viability,SW480 [2],0.945 ± 0.0099
same,TCF/Wnt firefly luciferase reporter signal,DLD1 [3],1 ± 0.15
same,TCF/Wnt firefly luciferase reporter signal,SW480 [4],0.934 ± 0.052
C=C(C)[C@H]1Cc2c(ccc3c2O[C@@H]2COc4cc(OC)c(OC)cc4[C@@H]2C3=O)O1,cell viability,DLD1 [1],0.851 ± 0.054
same,cell viability,HCT116,0.637 ± 0.11
same,cell viability,SW480 [2],1.01 ± 0.05
same,TCF/Wnt firefly luciferase reporter signal,DLD1 [3],0.738 ± 0.04
same,TCF/Wnt firefly luciferase reporter signal,SW480 [4],0.753 ± 0.17
C/C=C/c1ccc2c(c1)OCO2,cell viability,DLD1 [1],0.951 ± 0.13
same,cell viability,HCT116,0.998 ± 0.059
same,cell viability,SW480 [2],0.986 ± 0.049
same,TCF/Wnt firefly luciferase reporter signal,DLD1 [3],1.04 ± 0.17
same,TCF/Wnt firefly luciferase reporter signal,SW480 [4],1.05 ± 0.1
COc1ccc(CCN2CCC(Nc3nc4ccccc4n3Cc3ccc(F)cc3)CC2)cc1,cell viability,DLD1 [1],0.977 ± 0.089
same,cell viability,HCT116,0.982 ± 0.069
same,cell viability,SW480 [2],1.06 ± 0.021
same,TCF/Wnt firefly luciferase reporter signal,DLD1 [3],1.01 ± 0.017
same,TCF/Wnt firefly luciferase reporter signal,SW480 [4],1.035 ± 0.0071
COC(=O)C1=CCCN(C)C1,cell viability,DLD1 [1],0.991 ± 0.13
same,cell viability,HCT116,1.07 ± 0.042
same,cell viability,SW480 [2],1.1 ± 0.099
same,TCF/Wnt firefly luciferase reporter signal,DLD1 [3],1.07 ± 0.11
same,TCF/Wnt firefly luciferase reporter signal,SW480 [4],1.05 ± 0.064
C[N+]1(C)CCCC(OC(=O)C(O)(c2ccccc2)c2ccccc2)C1 (stereo not given),cell viability,DLD1 [1],0.965 ± 0.036
same,cell viability,HCT116,0.936 ± 0.063
same,cell viability,SW480 [2],1.01 ± 0.014
same,TCF/Wnt firefly luciferase reporter signal,DLD1 [3],1.05 ± 0.014
same,TCF/Wnt firefly luciferase reporter signal,SW480 [4],0.957 ± 0.043
O=C1C[C@@H]2OCC=C3CN4CC[C@]56c7ccccc7N1[C@H]5[C@H]2[C@H]3C[C@H]46,cell viability,DLD1 [1],1.06 ± 0.14
same,cell viability,HCT116,0.963 ± 0.015
same,cell viability,SW480 [2],1.05 ± 0.071
same,TCF/Wnt firefly luciferase reporter signal,DLD1 [3],0.927 ± 0.044
same,TCF/Wnt firefly luciferase reporter signal,SW480 [4],0.997 ± 0.089
CC(C)=CCC[C@]1(C)C=Cc2c(O)c3c(c(CC=C(C)C)c2O1)O[C@]12C(=C[C@@H]4C[C@H]1C(C)(C)O[C@@]2(C/C=C(/C)C(=O)O)C4=O)C3=O,cell viability,DLD1 [1],0.965 ± 0.12
same,cell viability,HCT116,0.993 ± 0.053
same,cell viability,SW480 [2],1.09 ± 0.14
same,TCF/Wnt firefly luciferase reporter signal,DLD1 [3],1.05 ± 0.095
same,TCF/Wnt firefly luciferase reporter signal,SW480 [4],1.09 ± 0.028
CC(=O)Oc1c2c(c(CC=C(C)C)c3c1C(=O)C1=C[C@@H]4CC5C(C)(C)OC(C/C=C(\C)C(=O)O)(C4=O)[C@@]15O3)OC(C)(CCC=C(C)C)C=C2 (stereo not given in full),cell viability,DLD1 [1],0.809 ± 0.046
same,cell viability,HCT116,0.933 ± 0.047
same,cell viability,SW480 [2],0.913 ± 0.08
same,TCF/Wnt firefly luciferase reporter signal,DLD1 [3],0.706 ± 0.067
same,TCF/Wnt firefly luciferase reporter signal,SW480 [4],0.814 ± 0.26
C[C@]12CCC3C(CC[C@H]4C[C@H](OS(=O)(=O)O)CC[C@]34C)C1CCC2=O (stereo not given in full),cell viability,DLD1 [1],1.03 ± 0.021
same,cell viability,HCT116,1.02 ± 0.079
same,cell viability,SW480 [2],1.04 ± 0.061
same,TCF/Wnt firefly luciferase reporter signal,DLD1 [3],0.755 ± 0.015
same,TCF/Wnt firefly luciferase reporter signal,SW480 [4],0.966 ± 0.039
Nc1ccccc1C(=O)O [Anthranilic acid],cell viability,DLD1 [1],0.906 ± 0.16
same,cell viability,HCT116,1 ± 0.037
same,cell viability,SW480 [2],0.98 ± 0.015
same,TCF/Wnt firefly luciferase reporter signal,DLD1 [3],0.89 ± 0.044
same,TCF/Wnt firefly luciferase reporter signal,SW480 [4],1.04 ± 0.057
COc1cc(O)c2c(=O)oc3cc(O)cc(C)c3c2c1 [Alternariol-9-methylether],cell viability,DLD1 [1],0.979 ± 0.044
same,cell viability,HCT116,1.03 ± 0.073
same,cell viability,SW480 [2],1.01 ± 0.042
same,TCF/Wnt firefly luciferase reporter signal,DLD1 [3],0.946 ± 0.1
same,TCF/Wnt firefly luciferase reporter signal,SW480 [4],1.06 ± 0.064
CC[C@@]1(O)C[C@H](O[C@H]2C[C@H](N(C)C)[C@H](O)[C@H](C)O2)c2c(cc3c(c2O)C(=O)c2c(O)ccc(O)c2C3=O)[C@H]1C(=O)OC,cell viability,DLD1 [1],0.893 ± 0.075
same,cell viability,HCT116,0.548 ± 0.029
same,cell viability,SW480 [2],1.05 ± 0.042
same,TCF/Wnt firefly luciferase reporter signal,DLD1 [3],0.569 ± 0.068
same,TCF/Wnt firefly luciferase reporter signal,SW480 [4],0.711 ± 0.016
OCC(O)Cc1ccc2c(c1)OCO2 (stereo not given),cell viability,DLD1 [1],1.03 ± 0.095
same,cell viability,HCT116,1.04 ± 0.014
same,cell viability,SW480 [2],1.02 ± 0.033
same,TCF/Wnt firefly luciferase reporter signal,DLD1 [3],0.922 ± 0.091
same,TCF/Wnt firefly luciferase reporter signal,SW480 [4],0.985 ± 0.036
CC[C@H]1CN2CCc3cc(OC)c(OC)cc3[C@@H]2C[C@@H]1C[C@H]1NCCc2cc(OC)c(OC)cc21,cell viability,DLD1 [1],0.984 ± 0.094
same,cell viability,HCT116,0.815 ± 0.3
same,cell viability,SW480 [2],0.902 ± 0.059
same,TCF/Wnt firefly luciferase reporter signal,DLD1 [3],0.615 ± 0.1
same,TCF/Wnt firefly luciferase reporter signal,SW480 [4],0.608 ± 0.064
CC1=CCCC2C1(C)CCC(C)C2(C)CC/C(C)=C/Cn1c[n+](C)c2c(N)ncnc21 (stereo not given) [AGELASINE (stereochemistry of diterpene unknown)],cell viability,DLD1 [1],1.02 ± 0.14
same,cell viability,HCT116,1.06 ± 0.071
same,cell viability,SW480 [2],0.94 ± 0.015
same,TCF/Wnt firefly luciferase reporter signal,DLD1 [3],1.18 ± 0.092
same,TCF/Wnt firefly luciferase reporter signal,SW480 [4],1.07 ± 0.078
